High-throughput results: PubChem, several laboratories
An excerpt weighted towards active compounds, which were near 28% of everything screened.
CYP2C9 activ = increases human cytochrome P450 2C9 activity; P11712; recombinant CYP2C9, luciferin-H conversion, luminescence; active compounds read high; factor 1 = untreated enzyme, 0 = blocked; activation factor at 5 µM; 96,000 tested, 1.4% active; AID 1024;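 active means activation factor of 2 or more for CYP2C9 at a 5 µM dose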;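 further: 0 = sulfaphenazole-blocked wells and 1 = vehicle-only wells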
Target sequence (P11712 whole entry, looked up): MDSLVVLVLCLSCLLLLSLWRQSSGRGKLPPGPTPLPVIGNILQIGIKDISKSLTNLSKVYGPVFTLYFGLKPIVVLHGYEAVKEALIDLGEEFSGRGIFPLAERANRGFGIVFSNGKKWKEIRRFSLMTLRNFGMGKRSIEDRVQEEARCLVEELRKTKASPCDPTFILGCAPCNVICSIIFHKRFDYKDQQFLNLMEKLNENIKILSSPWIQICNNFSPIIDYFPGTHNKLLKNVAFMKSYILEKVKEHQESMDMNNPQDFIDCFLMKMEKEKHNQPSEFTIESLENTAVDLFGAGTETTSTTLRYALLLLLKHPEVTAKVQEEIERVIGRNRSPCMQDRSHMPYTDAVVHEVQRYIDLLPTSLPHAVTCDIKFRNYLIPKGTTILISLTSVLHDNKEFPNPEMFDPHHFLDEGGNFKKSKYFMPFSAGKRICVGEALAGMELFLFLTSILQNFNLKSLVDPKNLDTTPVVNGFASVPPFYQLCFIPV
PLK1 kinase inh = PLK1 (human) kinase inhibition; recombinant PLK1 kinase, TR-FRET peptide phosphorylation; inhibition, % at 10 µM; 97,000 tested, 0.53% active;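 active means inhibition of 50% or more in the single-concentration screen; inactive means inhibition below 50%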;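 further: 0% = DMSO max control and 100% = H-89 dihydrochloride min control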
Plk1 PBD FP = blocks phosphopeptide binding to human Plk1 polo box domain. inhibition, %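 (tested at about 20 µM)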. Plk1 PBD phosphopeptide binding, fluorescence polarization. P53350. 97,000 tested, 0.13% active; in the data active means inhibition above about 34%, passing the limit was not always enough
CYP2C19 activ = activators of human cytochrome P450 2C19 | recombinant CYP2C19, luciferin-H EGE luminescence; active compounds read high; 0 = fully inhibited enzyme, 1 = untreated enzyme | P33261 | activation factor at 5 µM | 96,000 tested, under 10 active;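 active means activation factor of at least 2 at 5 µM in the primary screen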;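 further: 0 = wells with 2.5 mM tranylcypromine and 1 = vehicle-only wells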
CYP2C19 inhib = blocks human cytochrome P450 2C19; inhibition, % at 5 µM; P33261; CYP2C19 Supersomes, luciferin-H EGE luminescence, 30 min; 96,000 tested, 21% active;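 active means CYP2C19 inhibition above a set limit at 5 µM in the primary screen, cut at about 50% in these data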;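 further: plate controls were negative control wells for no effect and 2.5 mM tranylcypromine positive control for full effect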
CYP2C9 inh = inhibitors of human CYP2C9; P11712; CYP2C9 Supersomes, luciferin-H conversion, luminescence; inhibition, % at 5 µM; 96,000 tested, 20% active;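 active means blocking of liver enzyme CYP2C9 beyond about 50% at 5 µM, limit read from the data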
Numbers without * were called inactive; . = not tested or not shown.

SMILES	CYP2C9 activ	PLK1 kinase inh	Plk1 PBD FP	CYP2C19 activ	CYP2C19 inhib	CYP2C9 inh
COc1ccccc1-c1cc(C(=O)NCc2cccs2)no1	2.3*	-12	-23	1	5	-126
FC(F)(F)c1nc2nncn2c2c1CCCCC2	1	-13	-5	0.9	6	-1
CCCSc1nc(N)cc(=O)[nH]1	1	.	.	0.9	6	-3
O=C(NCCCn1ccnc1)Nc1ccc(Cl)cc1	0	-17	-17	0	97*	98*
O=S(=O)(c1cc(F)cc(F)c1)N1CCN(c2ncccn2)CC1	0.5	-4	23	0.3	72*	47
COc1cc(C2c3c(-c4cc(C)cc(C)c4O)n[nH]c3C(=O)N2CCCO)cc(OC)c1OC (stereo not drawn)	0.6	-3	23	1	3	44
CCCc1cc(NCC2CCCO2)n2c(nc3ccccc32)c1C#N (stereo not drawn)	0.4	-12	9	1	2	60*
O=C(O)C1CCCN1S(=O)(=O)c1ccc2[nH]c(=O)c(=O)[nH]c2c1 (stereo not drawn)	1.1	-5	-7	1.1	-9	-11
O=C(C1CC1)N1CCc2cc(S(=O)(=O)N3CCCc4ccccc43)ccc21	0.5	-12	21	0.8	15	47
O=C(CCc1ccc(S(=O)(=O)NCCc2ccccc2)cc1)NCc1ccco1	.	-12	-18	.	.	.
COC(=O)c1cc2sccc2n1CC(=O)Nc1cccc(SC)c1	0.9	.	.	1	1	12
Cn1cc(S(=O)(=O)CC(=O)N2CCCc3ccccc32)c2ccccc21	1.9	6	-26	0.2	84*	-88
COc1cc(C2/C(=C(\O)c3cc(C)ccc3C)C(=O)C(=O)N2CCN(C)C)ccc1O (stereo not drawn)	1	-3	4	0.8	16	-3
COc1cccc(C(=O)N2CCN(C(=O)c3cccc(F)c3)CC2)c1	.	1	-11	.	.	.
CCOC(=O)N1CCC(NC(=O)Cn2nc(Cc3ccncc3)c3ccccc3c2=O)CC1	0.2	4	13	0.4	55*	77*
CC(NC(=O)c1ccc(CS(=O)(=O)Cc2ccccc2F)o1)c1ccc2c(c1)OCCO2 (stereo not drawn)	.	-8	-14	.	.	.
Cc1csc2ncc(C(=O)Nc3ccc(C(F)(F)F)cc3)c(=O)n12	1.1	.	.	1.1	-10	-9
Cc1ccccc1NC1=C(Cl)C(=O)OC1OC(C)C (stereo not drawn)	0.7	-15	4	0	96*	30
Cc1cc(NC(=O)c2ccccc2NS(=O)(=O)c2c(C)c(C)cc(C)c2C)no1	0.3	.	.	0.9	11	66*
O=C(CCC(=O)c1cccs1)OCc1nnc(-c2ccccc2)o1	1	-18	-3	0.8	17	2
Cc1ccc(CNC(=O)CCC(=O)c2cccs2)cc1	1.3	-7	36	0.1	85*	-35
COC(=O)[C@@H]1[C@@H](C#N)C2(c3ccccc3-c3ccccc32)N(c2ccc(Cl)cc2)N1C#N	.	-14	-14	.	.	.
Cc1cc(NC(c2cccnc2)c2c(C)[nH]c3ccccc23)no1 (stereo not drawn)	1	.	.	0.4	62*	4
O=C(Nc1ccc2c3c(cccc13)CC2)c1ccc(Br)o1	1.4	-7	11	1	-3	-36
Cc1nc2sc3c(c2c(=O)[nH]1)CCC3	1.2	.	.	1.2	-16	-18
SMILES	CYP2C9 activ	PLK1 kinase inh	Plk1 PBD FP	CYP2C19 activ	CYP2C19 inhib	CYP2C9 inh
O=C1COc2ccc(C(=O)COC(=O)CCc3ccc(S(=O)(=O)N4CCOCC4)cc3)cc2N1	0.8	0	11	1	-5	20
O=C(c1ccccc1)c1ccc2nc(N3CCN(C(=O)c4ccco4)CC3)c3nncn3c2c1	0.1	-18	-29	0.2	78*	92*
S=c1[nH]ncn1-c1ccccn1	1.1	-9	-22	1	-3	-12
COc1cccc(NC(=O)Cn2c(=O)n(CCCC(=O)NCc3ccco3)c(=O)c3ccccc32)c1	0.8	-5	28	0.7	30	18
N#CC(C(=O)OCc1ccccc1)c1nc2ccccc2nc1N1CCOCC1 (stereo not drawn)	0.6	9	-1	0.5	50*	40
CCn1c(SCC(=O)N2CCCc3ccccc32)nnc1-c1c[nH]c2ccccc12	1.1	-8	-20	0.2	76*	-12
COc1ccc(NC(=O)Nc2nccs2)cc1	1.1	4	5	1	-4	-14
O=C(Nc1ccccc1C(=O)N1CCN(Cc2ccccc2)CC1)c1ccccn1	0.3	-11	14	0.1	85*	67*
O=C(CNS(=O)(=O)c1cccs1)N1CCc2ccccc2C1	1.1	-11	15	0.5	53*	-13
C(=C\c1ccccc1)/CSc1nnc(-c2ccncc2)n1Cc1ccco1	0.6	.	.	0.1	89*	36
COc1ccc(/C(O)=C2/C(=O)C(=O)N(CCCN(C)C)C2c2cccnc2)cc1 (stereo not drawn)	1	.	.	1	-1	-2
O=C(CN1c2cccc3cccc(c23)S1(=O)=O)N1CCOCC1	0.9	.	.	0.7	25	13
O=C(Nc1ccc(Cn2cccn2)cc1)c1ccc(COc2ccc(Br)cc2)cc1	0.8	-13	20	1	-1	17
COc1ccccc1NC(=O)c1ccc(S(=O)(=O)N2CCOCC2)cc1	3.5*	-5	-14	0.9	14	-249
OC(c1ccc(Cl)cc1Cl)C(Cc1cccnc1)n1cncn1 (stereo not drawn)	0.9	-9	-6	0.1	86*	9
COc1ccccc1NC(=O)CSc1nnc(-c2ccoc2C)n1CC1CCCO1 (stereo not drawn)	0.9	-5	-19	0.9	14	11
CN(C)c1nc(Oc2ccc(N)cc2)nc(N(C)C)n1	0.9	-8	1	0.7	32	14
CCOC(=O)COc1ccccc1C1Nc2ccccc2C(=O)N1c1cccc(Cl)c1 (stereo not drawn)	0.8	3	3	0.4	64*	17
Cc1ccc(S(=O)(=O)N(Cc2ccccc2)Cc2ccco2)cc1	0.1	-13	25	0.2	83*	90*
COC(=O)CN(c1nc(C)cc(OC)n1)S(=O)(=O)c1ccc(C)cc1	0.8	.	.	0.7	26	18
CCOC(=O)c1ccc(NC(=O)c2ccc3c(c2)OCO3)cc1	1	-15	17	1	3	0
COc1cccc(N(C(=O)Cn2nnc3ccccc32)C(C(=O)NCc2ccco2)c2cccnc2)c1 (stereo not drawn)	0.7	.	.	0.2	79*	32
O=C1CCc2cc(S(=O)(=O)N3CCCC3C(=O)N3CCN(c4ccccc4)CC3)ccc2N1 (stereo not drawn)	0.4	3	-8	1.1	-7	59*
COC(=O)CSc1nc(C)cc(Oc2ccccc2)n1	0.6	59*	-4	0.1	86*	38
CCOCc1nnc(NC(=O)c2cc(Cl)ccc2OC)s1	1.3	-10	-27	1	2	-32
Cc1ccc(SC(=O)COc2ccccc2C)cc1	0.9	-31	-28	0.9	9	12
